Inconclusive results are not listed. Active and inactive are the calls of the source. Calls follow the shape of the dose curve; as a rule, active = well fitted curve in the direction sought with a large enough effect in the repeat runs; inconclusive = weak or mixed curves; inactive = no such curve, though single readings can be large; an effect the other way counts as inactive or inconclusive.
What was measured:
[1] = qHTS RealTime-Glo MT Cell Viability Assay in HepG2 cells - 24 hour (AID 1224867); also: nearly all actives have a fitted effect of over 50% in size
How it was run: (§1)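 Real-time, nonlytic viability: 600 HepG2 cells/well mixed with NanoLuc enzyme plus prosubstrate; 5 h settle, compound (DMSO) added by pintool; luminescence monitored over 40 h at 37 C.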

[2] = qHTS RealTime-Glo MT Cell Viability Assay in HEK293 cells - 32 hour (AID 1224868); also: top concentration of the series differs between compounds; nearly all actives have a fitted effect of over 50% in size
How it was run: (§2)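 Cells + reagent dispensed (600 cells/well, HEK293) → 5 h at 37 C/5% CO2 → 23 nL compound in DMSO pinned → 40 h at 37 C → luminescence read at 0, 8, 16, 24, 32, 40 h.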

[3] = A CellTox Green Cytotoxicity Assay to monitor cytotoxicity in HEK293 cells - 0 hour (AID 1224869); also: nearly all actives have a fitted effect of over 50% in size
How it was run: (§3)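 Read-out: fluorescence of a cell-impermeant cyanine dye staining DNA of dead cells, proportional to cytotoxicity. HEK293, 600 cells/well with reagent, compound (23 nL DMSO) added after 5 h; reads at 0, 8, 16, 24, 32, 40 h.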

[4] = qHTS RealTime-Glo MT Cell Viability Assay in HepG2 cells - 40 hour (AID 1224870); also: nearly all actives have a fitted effect of over 50% in size
How it was run: (§4)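 Real-time viability: cells seeded at 600 per well together with NanoLuc and cell-permeant prosubstrate, compounds added after 5 h incubation. Luminescence tracked at 0, 8, 16, 24, 32 and 40 h of exposure.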

[5] = A CellTox Green Cytotoxicity Assay to monitor cytotoxicity in HEK293 cells - 40 hour (AID 1224871); also: nearly all actives have a fitted effect of over 45% in size
How it was run: as §3

[6] = qHTS RealTime-Glo MT Cell Viability Assay in HEK293 cells - 16 hour (AID 1224872)
How it was run: as §2

[7] = qHTS RealTime-Glo MT Cell Viability Assay in HepG2 cells - 8 hour (AID 1224873); also: nearly all actives have a fitted effect of over 55% in size
How it was run: as §4

[8] = qHTS RealTime-Glo MT Cell Viability Assay in HEK293 cells - 40 hour (AID 1224874); conditions: RealTime-Glo luminescence; max response: stronger effect = lower value; also: nearly all actives have a fitted effect of over 50% in size
How it was run: (§5)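 Luminescence readout at each listed time point; HEK293, 600 cells/well, RealTime-Glo MT reagent added with cells; compounds pinned (23 nL in DMSO) after 5 h at 37 C; continuous culture at 37 C.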

[9] = A CellTox Green Cytotoxicity Assay to monitor cytotoxicity in HEK293 cells - 24 hour (AID 1224875); also: series mostly up to about 77 µM; nearly all actives have a fitted effect of over 45% in size
How it was run: as §3

[10] = qHTS RealTime-Glo MT Cell Viability Assay in HepG2 cells - 32 hour (AID 1224877); also: nearly all actives have a fitted effect of over 55% in size
How it was run: as §1

[11] = A CellTox Green Cytotoxicity Assay to monitor cytotoxicity in HepG2 cells - 40 hour (AID 1224879); also: nearly all actives have a fitted effect of over 40% in size
How it was run: (§6)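 HepG2, 600 cells/well premixed w/ CellTox Green; 5 h settle, 37 C/5% CO2; pintool cpd add (DMSO); 37 C, 40 h; fluorescence read at 0, 8, 16, 24, 32, 40 h.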

[12] = qHTS RealTime-Glo MT Cell Viability Assay in HEK293 cells - 0 hour (AID 1224880); also: top concentration of the series differs between compounds; nearly all actives have a fitted effect of over 45% in size
How it was run: as §5

[13] = A CellTox Green Cytotoxicity Assay to monitor cytotoxicity in HEK293 cells - 32 hour (AID 1224881); also: nearly all actives have a fitted effect of over 40% in size
How it was run: as §3

[14] = A CellTox Green Cytotoxicity Assay to monitor cytotoxicity in HepG2 cells - 32 hour (AID 1224883); also: nearly all actives have a fitted effect of over 50% in size
How it was run: as §6

[15] = A CellTox Green Cytotoxicity Assay to monitor cytotoxicity in HEK293 cells - 8 hour (AID 1224884); also: nearly all actives have a fitted effect of over 35% in size
How it was run: as §3

[16] = qHTS RealTime-Glo MT Cell Viability Assay in HepG2 cells - 16 hour (AID 1224885); also: nearly all actives have a fitted effect of over 50% in size
How it was run: as §1

[17] = A CellTox Green Cytotoxicity Assay to monitor cytotoxicity in HepG2 cells - 24 hour (AID 1224878); also: nearly all actives have a fitted effect of over 45% in size
How it was run: as §6

[18] = A CellTox Green Cytotoxicity Assay to monitor cytotoxicity in HepG2 cells - 0 hour (AID 1224882); also: nearly all actives have a fitted effect of over 35% in size
How it was run: as §6

[19] = A CellTox Green Cytotoxicity Assay to monitor cytotoxicity in HepG2 cells - 16 hour (AID 1224876); also: nearly all actives have a fitted effect of over 45% in size
How it was run: as §6
% is scaled to controls: 0 for no effect and ±100 for the full control effect.

CCC(=O)Oc1ccc2c(c1)CC[C@@H]1[C@@H]2CC[C@@]2(C)[C@H]1C[C@@H](OC(=O)CC)[C@@H]2OC(=O)CC
inactive: outcome [1] | Potency [2] | Potency [3] | outcome [4] | Potency [5] | Potency [6] | outcome [7] | max response [8] -0.818% | Potency [9] | outcome [10] | Potency [11] | Potency [12] | Potency [13] | Potency [14] | Potency [15] | outcome [16]

COC(=O)CCCCC(=O)O
inactive: outcome [1] | Potency [2] | Potency [3] | outcome [4] | Potency [5] | Potency [6] | outcome [7] | max response [8] 8.26% | Potency [9] | outcome [10] | Potency [17] | Potency [12] | Potency [13] | Potency [15] | outcome [16]

C=Cc1ccc(C(C)(C)C)cc1
inactive: outcome [1] | Potency [2] | Potency [3] | outcome [4] | Potency [5] | Potency [6] | outcome [7] | max response [8] -0.639% | Potency [9] | outcome [10] | Potency [17] | Potency [11] | Potency [12] | Potency [13] | Potency [18] | Potency [14] | Potency [15] | outcome [16]

Cn1c(=O)c2c(ncn2CCO)n(C)c1=O
inactive: outcome [1] | Potency [2] | Potency [3] | outcome [4] | Potency [5] | Potency [6] | max response [8] 3.56% | Potency [9] | outcome [10] | Potency [12] | Potency [13] | Potency [15] | outcome [16]

C=CC/C=C/C
inactive: outcome [1] | Potency [2] | Potency [3] | outcome [4] | Potency [5] | Potency [6] | outcome [7] | max response [8] -0.772% | Potency [19] | outcome [10] | Potency [17] | Potency [11] | Potency [12] | Potency [13] | Potency [18] | Potency [14] | Potency [15] | outcome [16]

Cc1ccc(N)cc1S(=O)(=O)O
inactive: outcome [1] | Potency [2] | Potency [3] | outcome [4] | Potency [5] | Potency [6] | max response [8] 7.16% | Potency [9] | Potency [19] | outcome [10] | Potency [17] | Potency [11] | Potency [12] | Potency [13] | Potency [18] | Potency [14] | Potency [15] | outcome [16]

CCC/C=C(\C=O)CC
inactive: outcome [1] | Potency [2] | Potency [3] | outcome [4] | Potency [5] | Potency [6] | outcome [7] | max response [8] -24.3% | Potency [9] | outcome [10] | Potency [17] | Potency [11] | Potency [12] | Potency [13] | Potency [18] | Potency [14] | Potency [15] | outcome [16]

CO/N=C(/C(=O)N[C@@H]1C(=O)N2C(C(=O)[O-])=C(C[n+]3ccn4ncccc43)CS[C@H]12)c1nsc(N)n1
inactive: outcome [1] | Potency [2] | Potency [3] | outcome [4] | Potency [5] | Potency [6] | outcome [7] | max response [8] 6.83% | Potency [9] | outcome [10] | Potency [17] | Potency [11] | Potency [12] | Potency [13] | Potency [14] | Potency [15] | outcome [16]

CCOc1ccccc1OCC1CNCCO1 (stereo not given)
inactive: outcome [1] | Potency [2] | Potency [3] | outcome [4] | Potency [5] | Potency [6] | max response [8] 2.19% | Potency [9] | Potency [19] | outcome [10] | Potency [17] | Potency [11] | Potency [12] | Potency [13] | Potency [18] | Potency [14] | Potency [15] | outcome [16]

CC(C)COC(=O)c1ccccc1
inactive: outcome [1] | Potency [2] | Potency [3] | outcome [4] | Potency [5] | Potency [6] | outcome [7] | max response [8] 2.33% | Potency [19] | outcome [10] | Potency [17] | Potency [11] | Potency [12] | Potency [13] | Potency [18] | Potency [14] | Potency [15] | outcome [16]

COc1cc(OC)nc(O[C@H](C(=O)O)C(OC)(c2ccccc2)c2ccccc2)n1
inactive: outcome [1] | Potency [2] | Potency [3] | outcome [4] | Potency [5] | Potency [6] | max response [8] 4.04% | Potency [9] | outcome [10] | Potency [17] | Potency [11] | Potency [12] | Potency [13] | Potency [18] | Potency [14] | Potency [15] | outcome [16]

Cc1cccc(Cl)c1
inactive: outcome [1] | Potency [2] | Potency [3] | outcome [4] | Potency [5] | Potency [6] | outcome [7] | max response [8] 0.996% | Potency [9] | outcome [10] | Potency [17] | Potency [11] | Potency [12] | Potency [13] | Potency [14] | Potency [15] | outcome [16]

CC1=NN(c2ccc(S(=O)(=O)O)cc2)C(=O)C1
inactive: outcome [1] | Potency [2] | Potency [3] | outcome [4] | Potency [5] | Potency [6] | outcome [7] | max response [8] 3.12% | Potency [9] | outcome [10] | Potency [17] | Potency [11] | Potency [12] | Potency [13] | Potency [14] | Potency [15] | outcome [16]

CO[Si](CCCn1c(=O)n(CCC[Si](OC)(OC)OC)c(=O)n(CCC[Si](OC)(OC)OC)c1=O)(OC)OC
inactive: outcome [1] | Potency [2] | Potency [3] | outcome [4] | Potency [5] | Potency [6] | outcome [7] | max response [8] 1.02% | Potency [19] | outcome [10] | Potency [17] | Potency [11] | Potency [12] | Potency [13] | Potency [18] | Potency [14] | Potency [15] | outcome [16]

CC1=C(O)C(=O)C(C)O1 (stereo not given)
inactive: outcome [1] | Potency [2] | Potency [3] | outcome [4] | Potency [5] | Potency [6] | max response [8] 2.72% | Potency [9] | outcome [10] | Potency [17] | Potency [11] | Potency [12] | Potency [13] | Potency [18] | Potency [14] | Potency [15] | outcome [16]

Source: PubChem BioAssay (Tox21)
